In the supplement of paper PMC3842684:

System: P. falciparum NF54-pfs16-GFP early (I-III) stage gametocytes
Experiment: relative % inhibition of viable gametocyte number; higher = more gametocytocidal
Settings: 5 µM; stage: early (I-III) gametocyte; incubation 72 h
How it was run: (§1)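 In 384-well poly-D-lysine imaging plates, NF54 pfs16-GFP gametocytes (magnet-isolated, early I/IIa on day 2 or late on day 8; 10% parasitaemia, 0.1% haematocrit) received compound in duplicate at 5 or 0.5 µM. Plates stood 72 h at 37°C in 5% CO2 and 5% O2, then overnight with MitoTracker Red before confocal imaging, where elongated GFP objects with MitoTracker signal above cut-off counted as viable. Relative inhibition was calculated against vehicle and positive-control wells on the same plate.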

| Compound | relative % inhibition [%] |
| --- | --- |
| CCn1c2c(c(=N)c3c1CCC3)CCCC2 | 25.3 |
| CCOc1ccc(C2N(C)c3ccccc3N2C)cc1 | 15.9 |
| CC1CCN(Cc2c(O)ccc3cc(-c4nc5ccccc5s4)c(=O)oc23)CC1 | 94.7 |
| COc1cccc(NC(=O)Cn2c(C)c(C#N)c3ccccc32)c1 | 45.2 |
| CN(C)CCCNc1c2ccccc2nc2ccccc12 | 101 |
| CCCCOc1ccc(C(=O)Nc2cc(C)on2)cc1 | 12.9 |
| COc1ccc(C(C)=O)cc1N1C(=O)C2C(C1=O)C1(c3ccccc3)C(=O)C2(c2ccccc2)C(c2ccc(C)cc2)=C1c1ccc(C)cc1 (stereo not drawn) | 93.5 |
| CCOc1c(Cl)cc(CNCC(O)c2ccccc2)cc1OC (stereo not drawn) | 13.9 |
| Oc1ccc(Cl)cc1CNc1nc2ccccc2[nH]1 | 37.3 |
| O=C(Nc1ccc(CN2CCOCC2)cc1)c1ccc(-c2cc(Cl)ccc2Cl)o1 | 20.9 |
| COc1cccc(-c2nn(C)c3sc(C(=O)NCCN4CCN(c5ccccc5F)CC4)cc23)c1 | 82.5 |
| COc1ccc(C(=O)NC(c2ccc(Cl)cc2Cl)c2cc(Cl)c3cccnc3c2O)cc1 (stereo not drawn) | 107 |
| Cc1sc2ncnc(Sc3nc4ccccc4[nH]3)c2c1C | 91.1 |
| CCN(CC)c1ccc(NC(=O)c2cccs2)cc1 | -23.9 |
| COc1ccc(Nc2cc(C)nc(NCc3ccccc3)n2)cc1 | 26.6 |
| COc1cccc(C(=O)Nc2ccc(-c3nc4ccccc4[nH]3)cc2)c1 | -15.3 |
| O=C(Nc1ccccc1O)c1ccc(-c2ccc(Cl)cc2Cl)o1 | -5.25 |
| CC1=C(CC(=O)c2cccc([N+](=O)[O-])c2)C(=O)c2ccccc2C1=O | 60 |
| CCCCc1c(C)nc2c(OC)cccc2c1O | -0.633 |
| CCc1ccc(Nc2cc(C)c3ccc(O)cc3n2)cc1 | 99.6 |

| Compound | relative % inhibition [%] |
| --- | --- |
| COc1ccccc1C(=O)ON=C(N)Cc1cccc2ccccc12 | 78 |
| COc1ccc(-c2nonc2NC(=O)c2cccc(Cl)c2)cc1OC | -10.8 |
| Cc1ccc(-c2nc3ccccc3o2)cc1NCc1cc(Cc2ccccc2)ccc1O | 95.1 |
| CN(C)c1ccc(C=Cc2nc(=O)c3ccccc3o2)cc1 | -23 |
| Cc1cc(C)c2c(c1)OCN(Cc1ccccc1Cl)C2 | 93.6 |
| O=C(Nc1ccc(N2CCCCC2)c(Cl)c1)c1ccc(Br)o1 | 8.62 |
| COc1ccc(OC)c(C2C3=C(CC(C)(C)CC3=O)N(c3ccc(Cl)c(Cl)c3)C3=C2C(=O)CC(C)(C)C3)c1 | 67.1 |
| Cc1sc(NC(=O)c2ccccc2)c(C(c2cccs2)N2CCN(c3ccccc3)CC2)c1C (stereo not drawn) | 12.8 |
| CC(O)(c1ccc(Cl)cc1)C(CN1CCCCC1)c1ccccc1 (stereo not drawn) | 59.1 |
| O=C(Nc1ccc(F)c(Cl)c1)Nc1ccc(Cl)c(Cl)c1 | 98.2 |
| CCCCCCc1cc2cc(-c3nc4ccccc4[nH]3)c(=Nc3ccccc3C)oc2cc1O | 100 |
| CN(C)CCNc1cc(-c2ccccc2)nc2ccccc12 | -20.1 |
| COc1cc2c(cc1OC)C1=NNC(=O)C1=NC(C)(C)C2 | 88.6 |
| Cc1cc(NC(=O)C2c3ccccc3C(=O)N(CC(C)C)C2c2cccs2)no1 (stereo not drawn) | 90.8 |
| CCN1CCN(c2cc(C)c3cc(NC(=O)c4ccc(OC)c(OC)c4)ccc3n2)CC1 | 14.1 |
| CC(C)c1ccc(CNCC(O)c2ccccc2)cc1 (stereo not drawn) | 89.6 |
| Cn1c(C(=O)c2cccc3ccccc23)nc2ccccc21 | 19.9 |
| O=c1nc(C=Cc2ccc(Cl)cc2)oc2ccccc12 | -14.5 |
| Oc1ccccc1CN1CCN(C(c2ccccc2)c2ccccc2)CC1 | 98.5 |

System: P. falciparum NF54-pfs16-GFP late (IV-V) stage gametocytes
Experiment: as above
Settings: 0.5 µM; stage: late (IV-V) gametocyte; incubation 72 h
How it was run: as §1

| Compound | relative % inhibition [%] |
| --- | --- |
| CCn1c2c(c(=N)c3c1CCC3)CCCC2 | 10.1 |
| CCOc1ccc(C2N(C)c3ccccc3N2C)cc1 | -6.22 |
| CC1CCN(Cc2c(O)ccc3cc(-c4nc5ccccc5s4)c(=O)oc23)CC1 | 18.2 |
| COc1cccc(NC(=O)Cn2c(C)c(C#N)c3ccccc32)c1 | -4.97 |
| CN(C)CCCNc1c2ccccc2nc2ccccc12 | 57.9 |
| CCCCOc1ccc(C(=O)Nc2cc(C)on2)cc1 | -7.15 |
| COc1ccc(C(C)=O)cc1N1C(=O)C2C(C1=O)C1(c3ccccc3)C(=O)C2(c2ccccc2)C(c2ccc(C)cc2)=C1c1ccc(C)cc1 (stereo not drawn) | 78.9 |
| CCOc1c(Cl)cc(CNCC(O)c2ccccc2)cc1OC (stereo not drawn) | 36.5 |
| Oc1ccc(Cl)cc1CNc1nc2ccccc2[nH]1 | -1.55 |
| O=C(Nc1ccc(CN2CCOCC2)cc1)c1ccc(-c2cc(Cl)ccc2Cl)o1 | -18.1 |
| COc1cccc(-c2nn(C)c3sc(C(=O)NCCN4CCN(c5ccccc5F)CC4)cc23)c1 | 16.7 |
| COc1ccc(C(=O)NC(c2ccc(Cl)cc2Cl)c2cc(Cl)c3cccnc3c2O)cc1 (stereo not drawn) | 50.9 |
| Cc1sc2ncnc(Sc3nc4ccccc4[nH]3)c2c1C | 30.6 |
| CCN(CC)c1ccc(NC(=O)c2cccs2)cc1 | 16.7 |
| COc1ccc(Nc2cc(C)nc(NCc3ccccc3)n2)cc1 | -3.1 |
| COc1cccc(C(=O)Nc2ccc(-c3nc4ccccc4[nH]3)cc2)c1 | 20 |
| O=C(Nc1ccccc1O)c1ccc(-c2ccc(Cl)cc2Cl)o1 | 19.3 |
| CC1=C(CC(=O)c2cccc([N+](=O)[O-])c2)C(=O)c2ccccc2C1=O | 39.3 |
| CCCCc1c(C)nc2c(OC)cccc2c1O | 35.7 |
| CCc1ccc(Nc2cc(C)c3ccc(O)cc3n2)cc1 | 16.3 |

| Compound | relative % inhibition [%] |
| --- | --- |
| COc1ccccc1C(=O)ON=C(N)Cc1cccc2ccccc12 | 5.05 |
| COc1ccc(-c2nonc2NC(=O)c2cccc(Cl)c2)cc1OC | -17.2 |
| Cc1ccc(-c2nc3ccccc3o2)cc1NCc1cc(Cc2ccccc2)ccc1O | 13.4 |
| CN(C)c1ccc(C=Cc2nc(=O)c3ccccc3o2)cc1 | 27.4 |
| Cc1cc(C)c2c(c1)OCN(Cc1ccccc1Cl)C2 | 31.1 |
| O=C(Nc1ccc(N2CCCCC2)c(Cl)c1)c1ccc(Br)o1 | 6.1 |
| COc1ccc(OC)c(C2C3=C(CC(C)(C)CC3=O)N(c3ccc(Cl)c(Cl)c3)C3=C2C(=O)CC(C)(C)C3)c1 | 13.8 |
| Cc1sc(NC(=O)c2ccccc2)c(C(c2cccs2)N2CCN(c3ccccc3)CC2)c1C (stereo not drawn) | 43.3 |
| CC(O)(c1ccc(Cl)cc1)C(CN1CCCCC1)c1ccccc1 (stereo not drawn) | 14 |
| O=C(Nc1ccc(F)c(Cl)c1)Nc1ccc(Cl)c(Cl)c1 | 18.8 |
| CCCCCCc1cc2cc(-c3nc4ccccc4[nH]3)c(=Nc3ccccc3C)oc2cc1O | 35 |
| CN(C)CCNc1cc(-c2ccccc2)nc2ccccc12 | -18.3 |
| COc1cc2c(cc1OC)C1=NNC(=O)C1=NC(C)(C)C2 | 100 |
| Cc1cc(NC(=O)C2c3ccccc3C(=O)N(CC(C)C)C2c2cccs2)no1 (stereo not drawn) | 31.5 |
| CCN1CCN(c2cc(C)c3cc(NC(=O)c4ccc(OC)c(OC)c4)ccc3n2)CC1 | -6.56 |
| CC(C)c1ccc(CNCC(O)c2ccccc2)cc1 (stereo not drawn) | 17.3 |
| Cn1c(C(=O)c2cccc3ccccc23)nc2ccccc21 | 9.04 |
| O=c1nc(C=Cc2ccc(Cl)cc2)oc2ccccc12 | 7.96 |
| Oc1ccccc1CN1CCN(C(c2ccccc2)c2ccccc2)CC1 | 28.3 |
